# From PubChem BioAssay AID1745847 (National Center for Advancing Translational Sciences (NCATS), 2022)
# The whole screen tested about 2,100 compounds, of which about 670 (32%) were called active. About 50% were inconclusive and are not listed. The list shows a part of the results. Values without a mark were called inactive. Calls follow the shape of the dose curve; as a rule, active = well fitted inhibition curve with a large enough effect; inconclusive = small, poorly fitted or top-dose-only effect; inactive = no such curve, though single readings can be large or run the other way.
# Assay: CMV-Luciferase Counterscreen for Inhibitors of ATXN expression; also: nearly all actives have a fitted effect of over 55% in size
# Conditions: HEK-293 CMV-luciferase reporter, luminescence, 24 h; series mostly up to 57.5 µM; activity change, negative = inhibition: at the top concentration
# % is scaled to controls: 0 for no effect and ±100 for the full control effect; potency is read from the fitted curve at half-maximal effect.
SMILES,"activity change, negative = inhibition",Potency
CSc1sc(-c2nnc(SCC(=O)Nc3ccc(Cl)cc3)n2C)c2c1C=CCC2,-19.8% [at 11.4 µM],
O=C(CCCN1C(=O)/C(=C/c2ccccc2Cl)SC1=S)NNC(=O)c1ccc(Cl)cc1Cl,,2.82 µM (active)
C=CCOC(=O)C1=C[C@@H](c2ccc3c(c2)OCO3)C[C@@H](OCCCCO)O1,5.8%,
COc1ccc(C(=O)/C=C/c2cccc(OCc3ccccc3)c2)cc1CSCC(=O)O,-3.73% [at 11.4 µM],
C/C(=N\NC(=O)C1CCCN(S(=O)(=O)c2ccccc2)C1)c1ccccn1 (stereo not drawn),,1.41 µM (active)
Cc1cc(Cl)ccc1-c1cc2nc(NCCCN(C)C)n(C)c(=O)c2s1,5.92% [at 11.4 µM],
Cc1cc(NCc2ccccn2)n2nc(C)c(-c3ccc(Cl)cc3)c2n1,,20 µM (active)
Cc1cc(N/N=C\c2ccc(Br)cc2)nc(-n2nc(C)cc2C)n1,1.75%,
C/C(=N\NC(=O)c1cc(-c2cccnc2)nc2ccccc12)c1ccc(O)cc1O,,2.51 µM (active)
CCOc1ccccc1NC(=O)N1CCC(c2nc3ccccc3[nH]2)CC1,28.9% [at 11.4 µM],
COc1cc2c3nnc(-c4ccc(F)cc4)c-3cn(Cc3ccc(F)cc3)c2cc1OC,-11.8% [at 11.4 µM],
COc1cc(-c2cc3nc(NCc4cccc(Cl)c4)ccn3n2)cc(OC)c1OC,,3.55 µM (active)
CCC(=O)OCCNc1cc(Sc2nc3ccccc3[nH]2)c2nonc2c1[N+](=O)[O-],-17% [at 11.4 µM],
Cc1cc(N/N=C/c2ccccc2[N+](=O)[O-])nc(-n2nc(C)cc2C)n1,,7.08 µM (active)
COc1ccccc1-c1cc2nc(-c3ccccc3)cc(N3CCN(C(=O)c4ccco4)CC3)n2n1,,7.94 µM (active)
CCOc1ccc(NCc2cccn2-c2nnc(N3CCC(C(=O)NCCCN4CC(C)CC(C)C4)CC3)s2)cc1 (stereo not drawn),-19.5% [at 11.4 µM],
CCC(=O)NC(c1ccc(OC)c(OC)c1)c1cc(Cl)c2cccnc2c1O (stereo not drawn),,1.41 µM (active)
COc1ccc(CC(N)c2csc(NC(=O)c3ccccc3OC)n2)cc1 (stereo not drawn),-21.7%,
COc1ccc(NC(C)C(=O)N/N=C/c2c(O)ccc3ccccc23)cc1 (stereo not drawn),,6.31 µM (active)
O=C1C(SCCO)=C(SCCO)C(=O)c2ccccc21,,8.91 µM (active)
O=C(Nc1nc(-c2ccccn2)cs1)c1ccccc1-n1cnnn1,,3.55 µM (active)
c1ccc(CNc2nc(-c3ccccn3)nc3ccccc23)cc1,,4.47 µM (active)

SMILES,"activity change, negative = inhibition",Potency
CC(=O)Oc1ccc(C23c4ccccc4C2(OC(C)=O)c2cc(OC(C)=O)ccc23)cc1 (stereo not drawn),,25.1 µM (active)
COc1ccc(-c2nc(NC(=O)C3CC(=O)N(c4ccc5c(c4)OCCO5)C3)sc2C)cc1 (stereo not drawn),,10 µM (active)
Cc1ccc2c(c1)-c1c(cnn1CC(=O)N1CCCN(Cc3ccccc3F)C1)CO2,-25.8% [at 11.4 µM],
Cc1ccc(-c2cc(C(=O)NCCCN3CCOCC3)no2)cc1,,8.91 µM (active)
c1nc(CCO[C@H]2CCCCO2)cc2cc3c(cc12)OCO3,,3.16 µM (active)
CC(=O)Oc1ccc(N(C(C)=O)S(=O)(=O)c2cccs2)c2ccccc12,,25.1 µM (active)
CCc1nc2ccccc2c(C(=O)OCC(=O)Nc2cccc(S(=O)(=O)NC3=NCCCCC3)c2)c1C,,14.1 µM (active)
Cc1cccc(OCCCC(=O)Nc2nccs2)c1,249% [at 11.4 µM],
COc1cccc2c1C1COC3C4CC(C(=O)O)C(C(C2)N13)N4C (stereo not drawn),,12.6 µM (active)
CN(C)CCNc1cccc2sc3ccc(O)cc3c(=O)c12,,14.1 µM (active)
O=C1/C(=C/c2ccncc2)CCC/C1=C\c1ccncc1,,8.91 µM (active)
Cc1nnc(N/N=C/c2ccccn2)[nH]c1=O,,1.78 µM (active)
COC(=O)C1=C(C)N(Cc2ccccc2)C(=NCCc2cccnc2)N[C@H]1c1ccc(Br)cc1,,28.2 µM (active)
Cn1c(=O)c(C#N)c(-c2ccc(F)cc2)c2cc(C(=O)c3cc(Cl)cc(Cl)c3O)cnc21,,3.55 µM (active)
O=S(=O)(c1ccccc1)N1CCN(c2ccnc3cc(Cl)ccc23)CC1,,22.4 µM (active)
CC(C)(C)c1ccc(NC(=O)N2CCCN(c3c(Cl)cncc3Cl)CC2)cc1,-11.8%,
COC(=O)C(Cc1ccc(O)cc1)NC(=O)C(C)Oc1ccccc1 (stereo not drawn),-13.3%,
CSc1nc(-c2ccc(Cl)cc2)nc(N)c1C#N,-7.46% [at 11.4 µM],
Cc1ccc(C)c(NC(=O)c2ccccc2NS(=O)(=O)c2cc([N+](=O)[O-])ccc2C)c1,,1 µM (active)
Cc1ccccc1C(=O)N1CCN(c2ccc(NC(=O)c3ccco3)cc2Cl)CC1,,12.6 µM (active)
CCN(CC)c1ccc(/C=N/NC(=O)CNC(=O)C2COc3ccccc3O2)c(O)c1 (stereo not drawn),,0.398 µM (active)
COc1ccc(C(=O)Cn2c(C(=O)/C=C/c3ccccc3)nc3ccccc32)cc1,92.9% [at 11.4 µM],

SMILES,"activity change, negative = inhibition",Potency
OC1(c2ccc(Br)cc2)CCNCC1,0.489% [at 11.4 µM],
CC(C)N(C(=O)COC(=O)c1ccccc1C(=O)c1ccc(Cl)c([N+](=O)[O-])c1)C(C)C,-18% [at 11.4 µM],
CC(=O)Nc1ccc(NC2=Nc3ccccc3N3C2=Nc2c(c(C)nn2-c2ccccc2)C3c2ccccc2)cc1 (stereo not drawn),,1.12 µM (active)
CCNc1ccc(Br)cc(C(=O)/C=C/c2ccccc2Cl)c1=O,-8.42% [at 11.4 µM],
FC(F)(F)c1ccc(N2CCN(c3cc(-c4ccccc4)nc4ncnn34)CC2)nc1,,1.58 µM (active)
O=C(NCC1CC1)c1ccc2c(c1)S(=O)(=O)c1cc(Cl)ccc1C2=O,-10.6% [at 11.4 µM],
CCCCC(=O)NC(c1ccccc1Cl)c1ccc2cccnc2c1O (stereo not drawn),,2.51 µM (active)
Cc1c(N/N=C(\C#N)C(=O)c2ccccc2)c(=O)n(-c2ccccc2)n1C,,3.98 µM (active)
COc1ccc(/C=C2\SC(=S)N(CCCC(=O)NNC(=O)c3ccccc3O)C2=O)cc1,,3.98 µM (active)
O=C(NCc1ccccc1)c1ccc(C(=O)N(C2CCCCC2)C2CCCCC2)cc1,,31.6 µM (active)
Cc1ccc(OCCCC(=O)NNC(=O)c2ccccn2)cc1,,11.2 µM (active)
Cc1ccnc(N2C(=O)c3cccc4c([N+](=O)[O-])ccc(c34)C2=O)c1,,12.6 µM (active)
CCc1ccc(-c2cc(C(F)(F)F)n3nc(C(=O)Nc4cnn(Cc5ccc(C)cc5)c4)cc3n2)s1,-12.2%,
CCCC(=O)NC(c1ccc(Cl)cc1Cl)c1ccc2cccnc2c1O (stereo not drawn),,2.51 µM (active)
O=C(Nc1ccc(Cl)cc1)Nc1nc(-c2sccc2Br)cs1,-3.64%,
Oc1ccc2ccccc2c1/C=C/c1ccc2c(Br)cc(Br)c(O)c2n1,,3.16 µM (active)
CCN(CC)S(=O)(=O)c1ccc(N/N=C/c2ccc(O)cc2O)nc1,,1.26 µM (active)
CC(Oc1ccc(F)cc1)C(=O)Nc1nc(-c2ccccn2)cs1 (stereo not drawn),,2.51 µM (active)
Nc1ccn([C@@H]2O[C@H](CO)[C@@H](O)C2O)c(=O)n1 (stereo partly drawn),,2.51 µM (active)
CC(NC1=CC(=O)c2cccnc2C1=O)C(O)c1ccccc1 (stereo not drawn),,15.8 µM (active)
CCN(CC)CCC(=O)Nc1cccc2c1C(=O)c1ccccc1C2=O,-4.68% [at 11.4 µM],
CCCCC(=O)N(CCOC)c1nnc(-c2ccccc2C)s1,-14.2%,

SMILES,"activity change, negative = inhibition",Potency
Cc1ccc2nc(N(CCCN(C)C)C(=O)c3ccc(S(=O)(=O)N4CCCCCC4)cc3)sc2c1,-18.5% [at 11.4 µM],
CN(C)CCNC(=O)c1cccc2[nH]c(-c3ccncc3)nc12,-19.8% [at 11.4 µM],
O=C1C=C(NCCc2cc(Br)c(O)c(Br)c2)C(=O)c2ncccc21,,8.91 µM (active)
CCOC(=O)N1CCN(c2ccnc3cc(Cl)ccc23)CC1,,2.51 µM (active)
Cc1cccc(N=C2NN=C(c3c(C)[nH]c4ccccc34)CS2)c1,,12.6 µM (active)
CC(C)(C)c1cc(C(=O)NNc2cc(C(F)(F)F)ccc2Cl)n(Cc2ccccc2)n1,24.6%,
COc1ccccc1CNc1nc(NCc2ccc(NC(C)=O)cc2)c2sccc2n1,-22.7% [at 11.4 µM],
CCn1c2ccccc2c2cc(NC(=O)COC(=O)C3CCC(=O)N3)ccc21 (stereo not drawn),18.1%,
Oc1ccc(Cc2ccccc2)c2cccnc12,,11.2 µM (active)
O=C(/C=C/c1ccccc1[N+](=O)[O-])c1ccccc1Br,44.2% [at 11.4 µM],
CC(=O)NC(c1cccs1)c1cc(Br)c2cccnc2c1O (stereo not drawn),,4.47 µM (active)
Oc1c(Cl)cc(Cl)cc1/C=N/Nc1ncc(Br)cn1,,2 µM (active)
CCOC(=O)C(=CNc1ccc2c(c1)nnn2-c1ccc(Cl)cc1)C(=O)OCC,7.31%,
O=C(N/N=C/c1c(O)ccc2ccccc12)c1ccc(CO)nc1,,8.91 µM (active)
O=C(c1ccoc1)N1CCN(c2cc(-c3ccccc3)nc3cc(-c4ccccc4)nn23)CC1,,10 µM (active)
CC(=O)c1ccc(N2CCc3ccccc3C2)c([N+](=O)[O-])c1,-14%,
O=C(NNC(=O)C12CC3CC(CC(C3)C1)C2)c1ccccn1,,8.91 µM (active)
CCCc1cc(=O)[nH]c(-n2[nH]c3c(c2=O)CCCC3)n1,,12.6 µM (active)
CC(=O)c1ccc(NC(=O)COC(=O)c2c3c(nc4ccccc24)/C(=C\c2cccs2)CCC3)cc1,,17.8 µM (active)
COc1cccc(/C=N/NC(=O)c2c(C)nc3ccc(Cl)cn23)c1O,,1.41 µM (active)
O=C(O)CSc1cc(NS(=O)(=O)c2ccc(Cl)cc2)c2ccccc2c1O,,28.2 µM (active)
CN1CCC(N(C)C(=O)c2ccc(Cl)c(S(=O)(=O)N3CCc4ccccc43)c2)CC1,-24.7%,
